# Laboratory results from PubChem BioAssay (EPA / NIEHS).
# Active and inactive are the calls of the source. How the source made its calls: active means hit-call score of the fitted dose curve at least 0.9, where 1 is the maximum; inactive means score below 0.9.
# Assay: APR_HepG2_MitoMembPot_72hr: Apredica 72-hour HepG2 Assay for Mitochondrial Membrane Potential (AID 2282917)
# Settings: imaging, actives raise or lower the signal
# Procedure: APR_HepG2_72hr is a cell-based, multiplexed-readout assay that uses HepG2, a human liver cell line, with measurements taken at 72 hours after chemical dosing in a 384-well plate.APR_HepG2_MitoMembPot_72hr is one of 10 assay component(s) measured or calculated from the APR_HepG2_72hr assay. It is designed to make measurements of dye binding, a form of membrane potential reporter, as detected with fluorescence intensity signals by HCS Fluorescent Imaging technology.Data from the assay component APR_HepG2_MitoMembPot_72hr was analyzed into 1 assay endpoint. This assay endpoint, APR_HepG2_MitoMembPot_72hr, was analyzed with bidirectional fitting relative to DMSO as the negative control and baseline of activity. Using a type of membrane potential reporter, gain or loss-of-signal activity can be used to understand changes in the signaling. Furthermore, this assay endpoint can be referred to as a primary readout, because this assay has produced multiple assay endpoints where this one serves a signaling function. To generalize the intended target to other relatable targets, this assay endpoint is annotated to the cell morphology intended target family, where the subfamily is organelle conformation.
# Cells were treated with dimethyl sulfoxide (DMSO) as a solvent control at a final concentration of 0.5% v/v or with compounds in DMSO with a resulting final DMSO concentration of 0.5% v/v. Compound treatment was done at concentrations of 0.39, 0.78, 1.56, 3.12, 6.24, 12.5, 25, 50, 100, and 200 uM in duplicate on each plate. Cells were treated with compounds for 1, 24, or 72 hr. Carbonyl […] m-chloro-phenylhydrazone (CCCP) and taxol were used as positive controls for mitochondrial function and cytoskeletal stability, respectively; DMSO served as the negative control for this experiment. Cells were fixed by the direct addition of 50 uL formaldehyde in Hank's Balanced Salt Solution (HBSS) to a final concentration of 3.7%. After incubation in the fixation medium for 30 min at room temperature (293-298 K), cells were rinsed twice with HBSS and treated with cell permeabilization buffer (16 uL of 0.5% Triton X-100) for 10 min at room temperature (293-298 K) before labeling. For mitochondrial membrane potential and mitochondrial measurements, pre-fixed cells were incubated with 50 uL of MitoTracker Red CMXRos (Invitrogen) at a concentration of 250 nM for 30 min before fixation. In the remaining cases, post-fixed cells were labeled by incubation with a multiplexed mixture of primary antibodies in HBSS for 60 min at room temperature (293-298 K) to detect immunoreactivity of c-Jun (1:500), phospho-histone H3 (1:100), phospho-histone H2A.x (1:200), p53 (1:400), alpha-tubulin (1:200) and Hoechst 33342 (2 ug/mL). Cells were labeled for multiplexed imaging on two separate plates: a) Hoechst 33342, MitoTracker Red, phospho-histone H3, and alpha-tubulin, and b) Hoechst 33342, phospho-histone H2A.x, and c-Jun. A final rinse with HBSS (50 uL) was performed before analysis. The primary and secondary antibodies for the proteins were phospho-histone H3 (rabbit anti-phospho-histone H3 and FITC-donkey anti-rabbit IgG), phospho-histone H2A.x (mouse anti-phospho-histone H2A.x and FITC-donkey anti-mouse IgG), c-Jun (rabbit anti-phospho-c-Jun and Cy3-donkey anti-rabbit IgG), p53 (sheep anti-p53 and Cy5-donkey anti-sheep IgG), alpha-tubulin (mouse anti-alpha-tubulin and Cy5-donkey anti-mouse IgG). These antibodies are available as the CellCiphr HepG2 assay kit (Millipore).Digital images of each well were captured using a Cellomics ArrayScan VTI (Thermo Scientific Cellomics) (0.8 NA objective, 0.63x optical coupler, and XF-93 filter set) at 20x magnification. The images were acquired using the autofocus feature of the ArrayScan instrument, which entails the following steps. First, the camera focuses on channel 1 (Hoechst 33342), where nuclei are identified. Second, a Z offset of 1 um is used for capturing mitochondria (MitoTracker Red). […]
SMILES,outcome,AC50
Clc1ccccc1C(c1ccccc1)(c1ccccc1)n1ccnc1,inactive,
O=C(O)Cn1c(=O)n(Cc2ccc(Br)cc2F)c(=O)c2ccc(Cl)cc21,inactive,
COc1cc(C(=O)NC2CCN(C)CC2)ccc1Nc1ncc2c(n1)N(C1CCCC1)CC(F)(F)C(=O)N2C,inactive,
CCO[Si](CCCNC(N)=O)(OCC)OCC,inactive,
CN(C)c1ccc(C(=C2C=CC(=[N+](C)C)C=C2)c2ccc(N(C)C)cc2)cc1,,0.384 µM (active)
O=C(Nc1ccc(Cl)cc1)Nc1ccc(Cl)c(Cl)c1,,56.3 µM (active)
Cc1cc(F)ccc1-c1cc(N2CC[C@@H](O)[C@H]2CO)ncc1N(C)C(=O)C(C)(C)c1cc(C(F)(F)F)cc(C(F)(F)F)c1,inactive,
CCCCCCCCCCCC[N+](C)(C)C,inactive,
CN(C)C(=O)C1(N2CCCCC2)CCN(CC[C@@]2(c3ccc(Cl)c(Cl)c3)CN(C(=O)c3ccccc3)CCO2)CC1,inactive,
O=C1CCC(C2CCCCC2)CC1,inactive,
Cc1occc1C(=O)Nc1ccc(C(=O)N2CCC(F)(F)/C(=C\C(=O)N3CCC(N4CCCCC4)CC3)c3ccccc32)cc1,inactive,
Cc1ccc(C(C)C)cc1,inactive,
C[C@]12CC[C@@H]3c4ccc(O)cc4CC[C@H]3[C@@H]1CC[C@H]2O,inactive,
O=C1O[C@H]([C@@H](O)CO)C(O)=C1O,inactive,
CC(C)(O)c1ccc(CNC(=O)c2cccnc2Oc2ccc3nonc3c2)cc1,inactive,
CCN(CC)C(=O)c1cc(S(=O)(=O)Cc2ccccc2)c(N2CCC(c3ccccc3)CC2)cc1N(CC)CCN(C)C,,1.88 µM (active)
c1ccc2ccccc2c1,inactive,
O=c1c(-c2ccc(O)cc2)coc2cc(O)cc(O)c12,,57 µM (active)
O=C(O)c1ccccc1C(=O)OCc1ccccc1,inactive,
OCCO,inactive,

SMILES,outcome,AC50
CCCC(=O)OCCC(C)C,inactive,
CO[C@H]1/C=C/O[C@@]2(C)Oc3c(C)c(O)c4c(O)c(c(/C=N/N5CCN(C)CC5)c(O)c4c3C2=O)NC(=O)/C(C)=C\C=C\[C@H](C)[C@H](O)[C@@H](C)[C@@H](O)[C@@H](C)[C@H](OC(C)=O)[C@@H]1C,inactive,
CCCCCCCCN(C)CCCCCCCC,inactive,
CCCCCCCCCCCCO,inactive,
Cc1oc2c(NC(=O)c3c(Cl)cccc3Cl)cccc2c1C(C)(C)O,inactive,
CCN(Cc1cccnc1)C(=O)c1cccc(Cl)c1[C@]1(C)C(=O)N(Cc2ccc(OC)cc2OC)c2ccc(Cl)cc21,inactive,
CCCCCCCCOc1ccc(C(=O)c2ccccc2)c(O)c1,inactive,
Cc1ccc2oc(CN(Cc3ccccc3)C(=O)Nc3c(F)cc(F)cc3F)c(-c3ccc(Cl)cc3)c2c1,inactive,
CC(=O)N1CCN(c2ccc(OC[C@H]3CO[C@](Cn4ccnc4)(c4ccc(Cl)cc4Cl)O3)cc2)CC1,inactive,
Cc1ncc(CO)c(CO)c1O,inactive,
Cc1cc2c(cc1C(F)(F)F)N(C(=O)Nc1ccc(Oc3cccnc3C)nc1)CC2,inactive,
CN(C[C@@H](CC[N+]12CCC(C3CCCCC3)(CC1)CC2)c1ccc(Cl)c(Cl)c1)C(=O)c1cc(C(F)(F)F)cc(C(F)(F)F)c1,,47.8 µM (active)
CC[C@@H]1C[C@H](N(Cc2cc(C(F)(F)F)cc(C(F)(F)F)c2)C(C)=O)c2cc(C(F)(F)F)ccc2N1C(=O)OC(C)C,inactive,
CCCCCCCCCC(=O)O,inactive,
Cc1cccc2ccccc12,inactive,
O=C1c2ccccc2C(=O)N1CCc1noc(-c2ccc(CN3CCCCCC3)s2)n1,inactive,
COc1cccc([C@H](O)C2CCN(CCc3ccc(F)cc3)CC2)c1OC,inactive,
O=C=NCCCCCCN=C=O,inactive,
O=C(O)Cc1cc(I)c(Oc2ccc(O)c(I)c2)c(I)c1,inactive,
Clc1cc(Cl)c2c(c1)N=C1CCCCCN1C2,inactive,
